Experimental data from publication PMC12136788.
Positions count from the first letter of the chain named. In all, about 5,800 sequences were measured (“enrichment r”: median about 0.68, highest 2% from about 11 on). This excerpt belongs to a sample that is enriched for the highest values.

B1: ENSG00000227500:stop:overlap|stop_codon|ENSG00000227500|stop_codon|NA|stop_codon (ssRNA)
RNA: GGGAGUUCUACAGUCCGACGAUCGCAACAGCCUGCCCGAGUACCCCACUGUGCCCAGCUACCCGGGCAGUGGCCAGUGGCCUUAGAGGGAGCCUGCCCUGCCCCCACCGCCCACCACCUCCUCCCCUUCAUUCCUGCUGCUACCAACAGAGGAUUGAGCAUCA
B2: chr2:216672374:216672548:-|3pUTR|ENSG00000115461|msi1|FALSE|unique (ssRNA)
RNA: GGGAGUUCUACAGUCCGACGAUCUUUUUCUUUUUUUUUUUGAAGACAGCAAUAACCACAGUACAUAUUACUGUAGUUCUCUAUAGUUUUACAUACAUUCAUACCAUAACUCUGUUCUCUCCUCUUUUUUGUUUUCAACUUUAACAACAGAGGAUUGAGCAUCA
B3: chr19:57593639:57593745:+|3pUTR|ENSG00000171649|unk|total|mutant (ssRNA)
RNA: GGGAGUUCUACAGUCCGACGAUCUGAACCUUCUUAUUUCUCUACAUUCUUGCCAUACUUGGUAUGGUCCGUCUUUUUAAUUUCCGUUGUUUUAACCGCUGUAUAACCGCAUCUGUCUGUGAUUUUAUUGCAUUUUUCUGGUAUCAACAGAGGAUUGAGCAUCA
B4: chr2:171983412:171983537:+|3pUTR|ENSG00000128708|unk|FALSE|unique (ssRNA)
RNA: GGGAGUUCUACAGUCCGACGAUCUGAUGACUUUAAUUUUAAAAUCUUGUGACAUUUUGCUUAUACUAAAAGUUAUCUAUCUUUAGUUGAAUAUUUUCUUUUGGAGAGAUUGUAUAUUUUAAAAUACUGUUUAGAGUUUAUGAGCAACAGAGGAUUGAGCAUCA
B5: chr19:57593639:57593745:+|3pUTR|ENSG00000171649|unk|FALSE|unique (ssRNA)
RNA: B3 RNA with C68U, C69A, C83U, C84A, C95U, C96A, C106U, C107A
B6: chr2:216672374:216672548:-|3pUTR|ENSG00000115461|msi1|total|mutant (ssRNA)
RNA: B2 RNA with U73C, A74C, U83C, A84C
B7: chr20:3963869:3963970:-|CDS|ENSG00000101236|unk|total|mutant (ssRNA)
RNA: GGGAGUUCUACAGUCCGACGAUCAAUCUGCCUCUCAACAUAUAUAUUGUGGUUUUUGGUACUGCUAUAUUUGUCUUCAUCCUCCGUUUACUCUUCUGUUGCUACUUGAUCCGGUAACCAAUUUUCAUUCUAUGUUACUUCAAACAACAGAGGAUUGAGCAUCA

What follows are binders tested against T1, UNK ZnF1-6 (called full-length) (human, UniProt Q9C0B0 30-357) (assay: nsRBNS (natural sequence RNA bind-n-seq); RBNS binding buffer (assumed for nsRBNS): 25 mM Tris pH 7.5, 150 mM KCl, 3 mM MgCl2, 0.01% Triton X-100, 500 ug/ml BSA, 20 U/ml SUPERase-In, 4 C; UNK is unkempt and MSI1 is Musashi-1; names of the RNAs are library labels; protein concentration not given here; high values mean tight binding).
T1 sequence: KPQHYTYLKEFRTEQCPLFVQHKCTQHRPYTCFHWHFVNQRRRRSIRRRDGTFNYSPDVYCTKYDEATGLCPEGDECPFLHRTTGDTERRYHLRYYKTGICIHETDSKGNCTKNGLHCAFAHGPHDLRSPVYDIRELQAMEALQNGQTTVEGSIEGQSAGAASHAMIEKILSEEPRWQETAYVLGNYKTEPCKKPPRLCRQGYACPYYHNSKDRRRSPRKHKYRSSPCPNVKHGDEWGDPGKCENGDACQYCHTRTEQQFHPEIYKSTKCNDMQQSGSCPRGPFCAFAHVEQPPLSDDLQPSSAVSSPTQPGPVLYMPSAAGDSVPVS

| Binder | binding signal |
| --- | --- |
| B1 | 0.868 enrichment R |
| B2 | 12.2 enrichment R |
| B3 | 1.21 enrichment R |
| B4 | 4.24 enrichment R |
| B5 | 122 enrichment R |
| B6 | 1.89 enrichment R |
| B7 | 0.575 enrichment R |
